Experimental findings from PubChem BioAssay (NCI) are described below.

Each structure is given as a SMILES string. The panel holds about 83,000 compounds, 20% with a hit somewhere; the sample as a whole holds those more often.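 Cell lines were cultured in 96-well plates, exposed to a single compound concentration, and assessed for percent growth 48 hours later.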 Unmarked numbers belong to inactive results. Active and inactive are the calls of the source. How the source made its calls: active means growth percent below 10; inactive means the rest.

Experiment in all cases: NCI-60 one-dose screen, 48 h (100 = growth as untreated, 0 = no growth, -100 = all killed)
Common to all, as to settings: 10 µM

Test [1] relates to SR leukemia.
For test [2], the system named is OVCAR-8 ovarian.
Test [3] deals with OVCAR-5 ovarian.
For test [4], the system named is OVCAR-4 ovarian.
Test [5] concerns SK-OV-3 ovarian.
Test [6] has as its system IGROV1 ovarian.
For test [7], the system named is OVCAR-3 ovarian.
Test [8] deals with HS 578T breast.
Test [9] concerns NCI/ADR-RES ovarian.
For test [10], the system named is RPMI-8226 leukemia.

With `Cc1ccc(-c2cc(C(=O)N=Nc3c(O)[nH]c4ccccc34)c3ccccc3n2)cc1`, the growth in test [1] is 5.31% (active); in test [2] it was -15.8% (active); in [3], 69.4%; in [4], 1.61% (active); in test [5], 91.2%; in [6] it was 60.1%. For the same compound, the figures for the growth in test [7], in test [8] and in test [9] were -65.7% (active), 12.4% and -16.9% (active), respectively.

Regarding `COc1ccc(-c2cc(C(=O)N=Nc3c(O)[nH]c4ccccc34)c3ccccc3n2)cc1`, the growth was 22.8% in test [1]; -28.6% (active) in test [2]; 18.2% in test [3]; -36.7% (active) in test [4]; 80.9% in test [5]; -62.5% (active) in test [6]. For the same compound, the values for the growth in test [7], in test [8] and in test [9] were -93.2% (active), 31.1% and -14.4% (active), respectively.

As to `CC(=O)Nc1ccc(-n2cnc3cc(-c4ccc(O)cc4)ccc32)cc1F`, the growth in [10] was 14.3%; in test [2] it was 15.9%; in test [3], 42.7%; in test [4], 61%; in test [5] it was 13%; in test [6] it was 35.9%. Moreover, the growth was 6.74% (active) in test [7], 18.7% in test [8] and 4.16% (active) in test [9].

Turning to `CSc1nc(-c2cccc(C)c2)c2cc(-c3ccccc3)n(C)c2n1`, the growth is 11.7% in test [1]; 25.2% in test [2]; 49.6% in test [3]; 31.5% in test [4]; 69% in test [5]; 34.3% in test [6]. Also, the values for the growth in test [7], in test [8] and in [9] were -32.4% (active), 9.16% (active) and -19.6% (active), respectively.

`COc1ccc(/C=C/C(=O)c2ccc(NC(=O)CN3C(=O)NC(C)(c4ccccc4)C3=O)cc2)cc1` (stereo unspecified): the growth was 61.6% in [1]; 93.3% in [2]; 102% in test [3]; 78.3% in [4]; 106% in test [5]; 90.3% in test [6]. For the same compound, the growth in test [7] is 78.2%; in [8], 81.3%; in [9] it was 102%.

On to `CC1(c2ccccc2)NC(=O)N(CC(=O)Nc2ccc(C(=O)/C=C/C=C/c3ccccc3)cc2)C1=O` (stereo unspecified), for which the growth was 15.2% in [1]; 45% in [2]; 84.1% in test [3]; 68.7% in [4]; 120% in [5]; 86.5% in test [6]. Besides, the growth was 47.1% in test [7], 57.6% in test [8] and 82.7% in [9].

On to `CC1(c2ccccc2)NC(=O)N(CC(=O)Nc2ccc(C(=O)/C=C/c3ccccc3)cc2)C1=O` (stereo unspecified), for which the growth in [1] is 14.4%; in test [2] it was 65.1%; in [3] it was 89.2%; in [4], 60.9%; in test [6], 61.7%; in test [7], 37.7%. The values for the growth in test [8] and in test [9] were 71.5% and 87.5%, respectively.

Regarding `CS(=O)(=O)Nc1ccc(-c2ccc3c(c2)ncn3-c2ccc(NC(=O)Nc3ccc(Br)cc3)cc2)cc1`, the growth in test [10] was -24% (active); in test [2], 17.1%; in test [3], 20.1%; in test [4], 18.1%; in [5], 1.06% (active); in test [6], 26.7%. Besides, the growth is 5.29% (active) in test [7], 0.433% (active) in [8] and 59.8% in test [9].

On to `CCCCSc1nc(Nc2ccc(/C(C)=N/NC(N)=S)cc2)c(C#N)c(-c2ccc(F)cc2)n1`, for which the growth in test [1] was 52.4%; in [10] it was 58.2%; in [3], 64.4%; in [4], 16.3%; in [5], 78.4%; in test [6], 49.6%. For the same compound, the growth is 35.4% in test [7], 28.8% in test [8] and 37.5% in [9].

Turning to `Cc1ccc(C(C)C)cc1NC(=O)c1ccccc1N(C)C`, the growth is 72.6% in test [10]; 101% in test [2]; 86.6% in [3]; 90% in test [4]; 93.7% in test [5]; 88.6% in [6]. In addition, the growth in test [7] was 103%; in [8] it was 110%; in test [9], 74.6%.

In the case of `O=C(NO)c1ccc(CNc2nc(-c3ccccc3)c3ccccc3n2)cc1`, the growth was 15.7% in [1]; 11.3% in [10]; -22.4% (active) in test [3]; 32.9% in test [4]; -39.1% (active) in [5]; -46.3% (active) in test [6]. For the same compound, the figures for the growth in [7], in test [8] and in [9] were -11.3% (active), 2.21% (active) and -44.5% (active), respectively.

As for `[2H]C([2H])([2H])Oc1ccc2ncc(C#Cc3cncc(C(=O)Nc4ccc(CN5CCN(C)CC5)c(C(F)(F)F)c4)c3)n2n1`, the growth in [1] was -9.99% (active); in test [2] it was -25.7% (active); in test [3], -92.9% (active); in test [4], -34.6% (active); in test [5] it was -58.4% (active); in test [6] it was -62.5% (active). The growth in test [7] was -78.8% (active); in [8], -47.9% (active); in [9], -68% (active).

`CC(=O)NNc1ccc2nnc(-c3ccc(Br)cc3)n2n1`: the growth is 91.7% in [10]; 105% in [2]; 102% in [3]; 99.4% in test [4]; 81.2% in test [5]; 105% in [6]. Also, the growth in test [7] was 104%; in test [8], 102%; in test [9], 101%.

In the case of `COc1ccc2nc(Cl)c(-c3cc(-c4ccccc4)nc(=O)[nH]3)cc2c1`, the growth in test [10] is -14.7% (active); in [2], 11.3%; in test [3], 93.1%; in test [4], 85.3%; in test [5], 108%; in test [6] it was 78.2%. Further, the growth in [7] was 16.6%; in test [8], 77.3%; in test [9], 6.75% (active).

For the compound `O=C(Nc1cccc(-c2cn(-c3ccc4oc(=O)ccc4c3)nn2)c1)Nc1cc(C(F)(F)F)cc(C(F)(F)F)c1`, the growth is 6.66% (active) in test [10]; 34.6% in test [2]; 66.4% in [3]; 7.53% (active) in test [4]; 36.5% in [5]; 29.9% in test [6]. Besides, the growth is 16.2% in [7], 27.7% in test [8] and 50.4% in test [9].

As for `O=c1oc2ccc(-c3ccc(F)cc3F)cc2c(=O)n1-c1ccc(Cl)c(C(F)(F)F)c1`, the growth in test [10] was -32.1% (active); in [2] it was 6.71% (active); in test [3], -2.12% (active); in test [4], 16.1%; in [5] it was -4.08% (active); in test [6], 17.8%. The values for the growth in [7], in test [8] and in test [9] were 11.7%, -0.864% (active) and -12.2% (active), respectively.

On to `O=C1Nc2cc(Cl)ccc2/C1=C/c1cccc(OCc2ccccc2)c1`, for which the growth in test [10] is -34.7% (active); in test [2] it was -65% (active); in [3] it was 11.9%; in test [4], 36.7%; in test [5], 32%; in test [6], 11.1%. In addition, the growth is -5.96% (active) in test [7], -2.85% (active) in [8] and -22.2% (active) in test [9].

As for `COc1cc(NC(=O)c2cc(-c3ccc(F)cc3F)ccc2O)cc(OC)c1OC`, the growth was 12% in [10]; 48% in [2]; 111% in [3]; 17.3% in test [4]; 34.5% in test [5]; 38% in test [6]. In addition, the growth in test [7] was 26.1%; in test [8], 26.1%; in [9], 41.5%.

As to `O=C(Nc1ccccc1)Nc1nc2ccccc2s1`, the growth in [10] was 78.3%; in test [2] it was 90.2%; in test [3], 92.4%; in [4], 78.2%; in [5] it was 78.4%; in test [6], 54.8%. Also, the values for the growth in [7], in [8] and in test [9] were 110%, 86.9% and 91.8%, respectively.

`COc1cccc(-c2nn(-c3ccccc3)cc2-c2ccnc(NCCCNC(=O)Nc3ccc(F)cc3)c2)c1`: the growth is -27.4% (active) in test [10]; 11.1% in test [2]; 27.1% in test [3]; 22.8% in [4]; 3.71% (active) in test [5]; 15.8% in test [6]. Also, the results for the growth in test [7], in [8] and in test [9] were 28.4%, -3.48% (active) and -35.6% (active), respectively.

Regarding `COc1ccc(-c2nc(S(=O)(=O)c3ccc(C)cc3)c(S(C)(=O)=O)o2)cc1`, the growth was -40.3% (active) in test [10]; -77.5% (active) in [2]; -88% (active) in [3]; -90.2% (active) in test [4]; 83.6% in test [5]; -24% (active) in test [6]. In addition, the growth is -92.4% (active) in test [7], 8.31% (active) in test [8] and -62.4% (active) in test [9].

As to `O=C(N/N=C/c1ccc(-c2cccc([N+](=O)[O-])c2)o1)c1[nH]c2ccc(Br)cc2c1-c1ccccc1`, the growth in test [10] is 12%; in test [2], -19.9% (active); in [3], 23.3%; in test [4], 45.5%; in test [5], 32.2%; in [6], 33.7%. The growth was 1.91% (active) in test [7], -2.96% (active) in test [8] and -50.9% (active) in test [9].

For the compound `O=C(O)CCCCCCCCCCN1C(=O)/C(=C/c2cnc(-c3ccc(Cl)cc3)s2)SC1=S`, the growth in [10] was 74.9%; in [2] it was -2.09% (active); in test [3], 56.9%; in test [4], 67%; in [5], 3.51% (active); in [6] it was 23.9%. For the same compound, the growth in [7] is -15.1% (active); in test [8] it was 58.6%; in test [9], 11%.

With `O=S(=O)(c1ccc(Cl)cc1)c1nc(-c2ccccc2)oc1S(=O)(=O)c1ccc(Cl)cc1`, the growth in test [10] was 36.3%; in test [2] it was 81.5%; in [3], 101%; in [4], 92.8%; in test [5], 94%; in test [6] it was 91.7%. Besides, the figures for the growth in [7], in test [8] and in [9] were 89.1%, 87.4% and 81.2%, respectively.

On to `CC1(C)CC[C@]2(C(=O)Nc3ccccc3)CC[C@]3(C)C(=CC[C@@H]4[C@@]5(C)CC[C@H](N)C(C)(C)[C@@H]5CC[C@]43C)[C@H]2C1`, for which the growth in test [10] is 19.7%; in [2] it was -66.5% (active); in test [3], 84.4%; in [4], 76.8%; in [5] it was 96.5%; in test [6], 96%. Besides, the growth in [7] was 105%; in [8] it was 93.2%; in test [9], 66.5%.

In the case of `O=C(c1ccc(Cl)cc1)C1[C@H](c2ccccc2Br)[C@@H](c2ccccc2)NC12C(=O)Nc1ccc(Cl)cc12` (stereo partly specified), the growth was 10.8% in test [10]; 24.2% in test [2]; 20.8% in test [3]; 27% in test [4]; 42.9% in test [5]; 17.7% in test [6]. Further, the growth is 4.76% (active) in test [7], 27.6% in [8] and -60.1% (active) in test [9].

Regarding `COc1ccc(-c2ccc(/C=N/NC(=O)c3[nH]c4ccc(Br)cc4c3-c3ccccc3)o2)cc1`, the growth in test [10] was 18.9%; in [2] it was 37.1%; in test [3], 68.5%; in test [4] it was 44.2%; in test [5] it was 49.2%; in test [6], 64.6%. The growth in test [7] was 21.1%; in test [8], 28.5%; in [9] it was -22.8% (active).

In the case of `COc1ccc(C=CC(=O)c2ccc(-n3c(C)nc4c(cnn4-c4ccccc4)c3=O)cc2)cc1`, the growth is -18.8% (active) in [10]; 83.4% in [2]; 111% in [3]; 65.7% in test [4]; 123% in [5]; 92.7% in test [6]. The growth in [7] is 61%; in test [8], 85.5%; in test [9] it was 62.3%.
